Most compounds without a hit are left out; they make up all but 0.95% or so of the library.
Giardia FBPA inh-1 = qHTS Assay for Inhibitors of Fructose-1,6-bisphosphate Aldolase from Giardia Lamblia; 290,000 tested, 0.71% active; A8B2U2; purified Giardia FBPA; Potency, µM (top dose mostly 59.6 µM), inactives show top-dose activity, negative = inhibition, actives largely listed as inhibitors; AID 2451, 2010; note: nearly all actives have a fitted effect of over 55% in size
Target sequence (A8B2U2 whole entry, looked up): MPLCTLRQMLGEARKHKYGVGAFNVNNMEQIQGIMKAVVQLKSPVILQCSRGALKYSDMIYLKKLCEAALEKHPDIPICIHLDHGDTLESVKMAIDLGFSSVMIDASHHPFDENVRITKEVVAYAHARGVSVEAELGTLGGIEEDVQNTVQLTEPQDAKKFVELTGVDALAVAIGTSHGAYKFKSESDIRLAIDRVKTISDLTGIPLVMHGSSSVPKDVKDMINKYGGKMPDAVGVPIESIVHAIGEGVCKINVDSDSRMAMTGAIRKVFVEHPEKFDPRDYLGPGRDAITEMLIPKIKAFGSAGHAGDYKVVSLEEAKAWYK
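40 nM FBPA preincubated 10 min at RT with compound (up to 57.5 uM final), then substrate plus GAPDH/TPI/NAD/arsenate coupling and diaphorase/resazurin added. Fluorescence read after 20 min at RT, 525/598 nm.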
RE007 growth inh = qHTS Assay for Inhibitors of the HIV-1 protein Vpr. S. pombe RE007 Vpr strain, BacTiter-Glo ATP luminescence, 24 h. Potency, µM (series often up to 92.2 µM), for the others: top-dose activity change, negative = less growth, most hits filed as inhibitors. 360,000 tested, 0.21% active; active = well fitted falling curve with a large enough effect; inconclusive = small, poorly fitted or top-dose-only effect; inactive = no such curve, though single readings can be large or run the other way; note: nearly all actives have a fitted effect of over 50% in size
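Fission yeast RE007 carrying one integrated HIV-1 vpr copy, seeded at OD 0.01 in PMG+AL medium with 23 nL pinned compound. Grown 24 h at 30 degrees; viability read by BacTiter-Glo luminescence after 5 min.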
LmPK inh = qHTS Assay for Inhibitors of Leishmania Mexicana Pyruvate Kinase (LmPK). Potency, µM (series often up to 57.5 µM), for inactives: at the top dose activity change, negative = inhibition, usual class: inhibitors. 290,000 tested, 0.37% active. AID 1721, 2009. purified LmPK, Kinase-Glo ATP luminescence, 1 h
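Purified LmPK (0.1 nM) converted ADP (0.1 mM) to ATP with PEP (0.5 mM) in imidazole buffer pH 7.2 with KCl and MgCl2, 1 h at room temperature. ATP was read by Kinase-Glo luminescence; data normalized to uninhibited and no-enzyme controls.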
TbPYK inhibitor = qHTS of Trypanosoma Brucei Inhibitors. pyruvate kinase (Trypanosoma brucei), Q57TT1. TbPYK enzyme, Kinase-Glo Plus ATP luminescence, 45 min. Potency, µM (titrated, usually from 76.8 µM), without a hit: top-dose activity, negative = inhibition, actives largely listed as inhibitors. 410,000 tested, 0.12% active. AID 624173, 2012; note: nearly all actives have a fitted effect of over 50% in size
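Luminescent Kinase-Glo Plus end-point after 45 min room-temperature reaction of T. brucei pyruvate kinase started with 130 uM ADP (final). Buffer TEA 50 mM pH 7.2 with KCl, MgCl2, BSA, Tween-20; titration-based qHTS with fitted concentration-effect curves.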
Giardia growth = qHTS Assay for Inhibitors of Fructose-1,6-bisphosphate Aldolase from Giardia Lamblia: Giardia lamblia growth inhibition; shares compounds with Giardia FBPA inh-1; Giardia lamblia trophozoite growth inhibition; Potency, µM (titrated, usually from 57.5 µM), for inactives: top-dose activity change, negative = inhibition, usual class: inhibitors; 1,500 tested, 5% active; AID 2785, 2010;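 note: trophozoites exposed to compound for 48 h at 37 °C; nearly all actives have a fitted effect of over 70% in size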
Mammal cell tox = qHTS Assay for Inhibitors of Fructose-1,6-bisphosphate Aldolase from Giardia Lamblia: Mammalian cellular toxicity; shares compounds with Giardia FBPA inh-1; mammalian cell viability counter-screen, qHTS; Potency, µM (series often up to 57.5 µM), without a hit: at the top dose viability change, negative = toxicity, actives largely listed as inhibitors; 1,500 tested, 4% active;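 note: Chinese hamster ovary cells used as mammalian cytotoxicity surrogate; viability measured as cellular ATP by luminescence; compound exposure lasted 48 h before reading; nearly all actives have a fitted effect of over 60% in size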
Giardia FBPA inh-2 = qHTS Assay for Inhibitors of Fructose-1,6-bisphosphate Aldolase from Giardia Lamblia: Primary screen confirmation | AID 2787, 2010 | Potency, µM (series often up to 57.5 µM), for inactives: top-dose activity change, negative = inhibition, actives largely listed as inhibitors | shares compounds with Giardia FBPA inh-1 | purified Giardia aldolase enzyme activity, qHTS | 1,500 tested, 5% active; note: nearly all actives have a fitted effect of over 45% in size
Rabbit aldolase = qHTS Assay for Inhibitors of Fructose-1,6-bisphosphate Aldolase from Giardia Lamblia: Rabbit FBPA Selectivity; shares compounds with Giardia FBPA inh-1; Rabbit muscle FBPA enzyme inhibition, selectivity counter-screen; Potency, µM (series often up to 57.5 µM), for the others: at the top dose activity, negative = inhibition, hits mostly inhibitors; 1,500 tested, 4% active; AID 2794, 2010; note: nearly all actives have a fitted effect of over 60% in size
Target sequence (P00883 whole entry, looked up): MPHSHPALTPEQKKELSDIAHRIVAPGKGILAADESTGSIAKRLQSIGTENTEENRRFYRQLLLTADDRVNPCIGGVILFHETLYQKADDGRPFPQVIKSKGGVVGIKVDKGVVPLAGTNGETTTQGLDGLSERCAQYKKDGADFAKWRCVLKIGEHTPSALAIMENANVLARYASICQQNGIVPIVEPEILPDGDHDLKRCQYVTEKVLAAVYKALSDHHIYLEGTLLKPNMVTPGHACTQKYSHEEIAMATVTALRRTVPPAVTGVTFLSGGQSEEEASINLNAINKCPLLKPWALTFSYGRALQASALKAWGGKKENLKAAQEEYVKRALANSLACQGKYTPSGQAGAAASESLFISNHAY
GAPDH coupling = qHTS Assay for Inhibitors of Fructose-1,6-bisphosphate Aldolase from Giardia Lamblia: Coupling assay counterscreen confirmation | GAPDH coupling enzyme counterscreen, biochemical, qHTS | Potency, µM (top dose mostly 57.5 µM), without a hit: at the highest dose activity change, negative = inhibition, hits mostly inhibitors | 1,500 tested, 6% active | AID 2795, 2010 | shares compounds with Giardia FBPA inh-1; note: nearly all actives have a fitted effect of over 55% in size
Starred values were filed as active, the others as inactive; ? = inconclusive; nt = no result shown; [ ] = dose if it differs, or a comment. Unless noted, calls come from the whole dose curve; as a rule, active = well fitted curve in the direction sought with a large enough effect; inconclusive = small, poorly fitted or top-dose-only effect, or another doubt; inactive = no such curve, though single readings can be large; an effect the other way counts as inactive or inconclusive. % is set by controls: 0 for no effect and ±100 for the full control effect; potency is the fitted concentration of half-maximal effect.

SMILES	Giardia FBPA inh-1	RE007 growth inh	LmPK inh	TbPYK inhibitor	Giardia growth	Mammal cell tox	Giardia FBPA inh-2	Rabbit aldolase	GAPDH coupling
Cc1cc(O)c2c(O)c3c(O)cccc3cc2c1	nt	nt	nt	0%	nt	nt	nt	nt	nt
O=C1c2ccccc2CN2C(=O)c3ccccc3CN12	nt	24%	-3%	5%	nt	nt	nt	nt	nt
Nc1ccc(-c2c3ccc(=O)cc-3oc3cc(O)ccc23)cc1C(=O)O	-15%	-6%	3%	-5%	nt	nt	nt	nt	nt
C=CCNC(=S)N/N=C(\C)c1cccnc1	16µM*	-8%	1%	1%	-9%	1%	5%	-3%	7%
CCOC(=O)c1c(N2CCN(c3ccccc3)CC2)cc(C)nc1C	14µM*	2%	-7%	7%	?	5%	1%	8%	-9%
O=C(CCCN1CCOCC1)c1ccc2c(c1)OCCO2	0%	1%	-4%	2%	nt	nt	nt	nt	nt
NC(=O)c1c(NC(=O)c2ccccc2)sc2c1CCN(Cc1ccccc1)C2	16µM*	-3%	1%	5%	?	-17%	0%	2%	10%
COc1cc(CN2CCN(S(=O)(=O)c3ccccc3)CC2)cc(OC)c1OC	25µM*	9%	-6%	7%	24%	-9%	-3%	0%	9%
C=CCNC(=S)Nc1ccccc1-c1nnc2n1CCCCC2	13µM*	1%	7%	-18%	10%[10.4 µM]	-2%	1%	4%	19%
Cn1ncc(Br)c1C(=O)N/N=C/c1cccc(OC2CSC2)c1	?	-18%	5%	-7%	-1%[38.3 µM]	-6%	32µM*	35µM*	35µM*
Cc1ccc(C(=O)Nc2ccc(Cl)cc2C(=O)c2ccccc2)cc1	nt	-10%	nt	0%	nt	nt	nt	nt	nt
CCc1cccc(NC(=O)c2ccc3c(c2)c(C)c(C)n3Cc2ccc(F)cc2)c1	nt	nt	nt	6%[15.4 µM]	nt	nt	nt	nt	nt
Cc1nc(NCCO)c2nc(-c3ccccc3)n(CCN(C)C)c2n1	1%	nt	nt	nt	nt	nt	nt	nt	nt
NS(=O)(=O)c1ccc(NC(=S)N2CCC(O)CC2)cc1	16µM*	2%	0%	-11%	?	17%	4%	13%	4%
COc1cc(/C=N/NC2=NS(=O)(=O)c3ccccc32)cc(OC)c1OC	7.9µM*	-5%	1%	2%	-14%	6%	13%	8%	6%
CC(C)c1ccc(S(=O)(=O)c2cn(CC(=O)Nc3ccc(F)cc3)c3ccccc3c2=O)cc1	nt	nt	nt	7%	nt	nt	nt	nt	nt
Cc1ccc2oc(-c3ccccc3C(=O)O)cc(=O)c2c1	10%	-3%	5%	9%	nt	nt	nt	nt	nt
Nc1c2c(nc3ccc(Br)cc13)N(C1CCCCC1)CC2	18µM*	nt	-3%	nt	5µM*	-28%	-4%	-4%	-10%
COc1ccc(OC)c(S(=O)(=O)NNC(=S)Nc2ccc3c(c2)OCO3)c1	8.9µM*	-12%	0%	-12%	9%[38.3 µM]	-1%	-16%	-10%	-17%
COC(=O)C(C(=O)OC)C1c2ccccc2C=C(C)N1C(=O)OC (stereo unspecified)	0%[12.9 µM]	nt	-1%[11.5 µM]	nt	nt	nt	nt	nt	nt
Cc1ccccc1N1C(=O)CC(Sc2nnc(-c3ccccc3)o2)C1=O (stereo unspecified)	3%	?	-1%	?	nt	nt	nt	nt	nt
COC(=O)c1sc(NC(=O)c2ccc(C)o2)nc1C	7%	-20%	?	-16%	nt	nt	nt	nt	nt
O=C(c1ccc2c(=O)n(C3CCCC3)c(=S)[nH]c2c1)N1CCCCCC1	18µM*	8%	12%	-11%	3%[10.4 µM]	-10%	6%	3%	8%
O=C1c2cccc(O)c2C(=O)c2c(O)cccc21	-18%	nt	3%	-3%	nt	nt	nt	nt	nt
NC1=NN=C(N2N=C(c3ccc(Br)cc3)CC2(O)C(F)(F)F)n2ncnc2C1 (stereo unspecified)	?	6%	0%	5%	14%[38.3 µM]	-1%	3%	1%	-15%
SMILES	Giardia FBPA inh-1	RE007 growth inh	LmPK inh	TbPYK inhibitor	Giardia growth	Mammal cell tox	Giardia FBPA inh-2	Rabbit aldolase	GAPDH coupling
Cc1ccc(OCCCN2CCOCC2)cc1	20µM*	2%	-6%	4%	?	-10%	10%	3%	7%
CC(c1ccc(Cl)cc1)n1c(-c2ccc3ccccc3n2)n[nH]c1=S (stereo unspecified)	4%	-1%	2%	-27%	nt	nt	nt	nt	nt
CCOC(=O)C1=C(C)OC(N)=C(C#N)C1c1ccsc1 (stereo unspecified)	?	-2%	1%	-4%	nt	nt	nt	nt	nt
Cc1cnc(NC(=O)CN2CCCCC2)s1	4.5µM*	-9%	5%	-3%	?	-6%	7%	8%	17%
CC1CCN(S(=O)(=O)c2ccc(C(=O)Nc3nnc(-c4ccco4)o3)cc2)CC1	-29%	2%	5%	-1%	nt	nt	nt	nt	nt
CN(C)c1ccc(/C=C/c2ccc3ccccc3n2)cc1	-5%	?	?	?	nt	nt	nt	nt	nt
O=C(O)c1ccc2cccnc2c1O	20µM*	0%	-10%	-7%	-26%	7%	?	-22%	-25%
Cn1ccnc1P(=S)(c1nccn1C)c1nccn1C	7.9µM*	9%	-2%	3%	13%[38.3 µM]	5%	2%	5%	-2%
CN(C)C(=O)CNc1n[nH]c(=S)[nH]c1=O	16µM*	-3%	8%	-10%	?	4%	3%	3%	7%
COC(=O)C1=C(C(=O)OC)[C@@H]2Nc3ccccc3[C@@]23C[C@@H](C(=O)OC)N(S(=O)(=O)c2ccc(C)cc2)C3=N1	5%[12.9 µM]	nt	-1%[11.5 µM]	nt	nt	nt	nt	nt	nt
CNCCC1Sc2ccccc2Oc2ccccc21 (stereo unspecified)	18µM*	-11%	-3%	4%	-9%	4%	-2%	4%	5%
N#CC1=C(N)Oc2c(O)cc3ccccc3c2C1c1ccsc1 (stereo unspecified)	18µM*	-2%	1%	3%	7%[10.4 µM]	0%	?	?	?
N#Cc1ccsc1NC(=O)c1ccccn1	20µM*	-13%	-6%	-12%	10µM*	-8%	-11%	-2%	-6%
